{"source": "PubChem BioAssay AID1159580", "about": "(chemical genetic matrix, 2015)", "test": "chemical genetic growth profiling, strain panel (AID 1159580);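 also: tested at 20 µM; growth read once vehicle control cultures reached saturation at 30 °C; 1 = growth at the plate median or of vehicle wells; lower values mean less growth of the strain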", "details": "growth OD", "note": "Among all 5,500 compounds or so, about 2,000 (36%) were called active. About 18% were inconclusive and are not listed. Some of the results follow. Unmarked numbers belong to inactive results. Rule as the data show it: active = normalized growth mostly below about 0.91 (no sharp cut-off); inconclusive = no clear call, values can overlap the other calls; inactive = mostly above about 0.92.", "data": [{"smiles": "CCC(=O)O[C@H]1CCC2C3CCC4=CC(=O)CC[C@]4(C)C3CC[C@@]21C", "note": "(some centres not stated)", "values": [{"measurement": "normalized growth", "setting": "S. cerevisiae deletion strains, locus YJR066W, strain TOR1, active compounds read low", "result": 0.884}, {"measurement": "normalized growth", "setting": "S. cerevisiae deletion strains, locus YKL009W, strain mrt4, active compounds read low", "result": 0.974}, {"measurement": "normalized growth", "setting": "S. cerevisiae deletion strains, locus YKL068W, active compounds read low", "result": 0.972}, {"measurement": "normalized growth", "setting": "S. cerevisiae deletion strains, locus YKL085W, strain MDH1 (second series), active compounds read low", "result": "0.901 (active)"}, {"measurement": "normalized growth", "setting": "S. cerevisiae deletion strains, locus YKL085W, strain MDH1, active compounds read low", "result": "0.901 (active)"}, {"measurement": "normalized growth", "setting": "S. cerevisiae deletion strains, locus YKL160W, strain elf1, active compounds read low", "result": "0.882 (active)"}, {"measurement": "normalized growth", "setting": "S. cerevisiae deletion strains, locus YKR001C, strain vps1, active compounds read low", "result": "0.861 (active)"}, {"measurement": "normalized growth", "setting": "S. cerevisiae deletion strains, locus YKR026C, strain gcn3, active compounds read low", "result": 0.96}, {"measurement": "normalized growth", "setting": "S. cerevisiae deletion strains, locus YKR091W, strain srl3, active compounds read low", "result": 0.948}, {"measurement": "normalized growth", "setting": "S. cerevisiae deletion strains, locus YLL001W, strain dnm1, active compounds read low", "result": 0.989}, {"measurement": "normalized growth", "setting": "S. cerevisiae deletion strains, locus YLL026W, active compounds read low", "result": 0.971}, {"measurement": "normalized growth", "setting": "S. cerevisiae deletion strains, locus YLL041C, strain sdh2, active compounds read low", "result": 0.957}, {"measurement": "normalized growth", "setting": "S. cerevisiae deletion strains, locus YLR027C, strain aat2, active compounds read low", "result": 0.93}, {"measurement": "normalized growth", "setting": "S. cerevisiae deletion strains, locus YLR039C, strain RIC1, active compounds read low", "result": "0.653 (active)"}, {"measurement": "normalized growth", "setting": "S. cerevisiae deletion strains, locus YLR058C, strain SHM2, active compounds read low", "result": 0.956}, {"measurement": "normalized growth", "setting": "S. cerevisiae deletion strains, locus YLR102C, strain apc9, active compounds read low", "result": 0.99}, {"measurement": "normalized growth", "setting": "S. cerevisiae deletion strains, locus YLR113W, strain HOG1, active compounds read low", "result": 0.941}, {"measurement": "normalized growth", "setting": "S. cerevisiae deletion strains, locus YLR221C, strain rsa3, active compounds read low", "result": 0.925}, {"measurement": "normalized growth", "setting": "S. cerevisiae deletion strains, locus YLR258W, strain gsy2, active compounds read low", "result": "0.899 (active)"}, {"measurement": "normalized growth", "setting": "S. cerevisiae deletion strains, locus YLR262C, strain YPT6 (second series), active compounds read low", "result": "0.671 (active)"}, {"measurement": "normalized growth", "setting": "S. cerevisiae deletion strains, locus YLR262C, strain YPT6, active compounds read low", "result": 0.633}, {"measurement": "normalized growth", "setting": "S. cerevisiae deletion strains, locus YLR268W, strain sec22, active compounds read low", "result": 0.934}, {"measurement": "normalized growth", "setting": "S. cerevisiae deletion strains, locus YLR320W, strain mms22, active compounds read low", "result": "0.83 (active)"}, {"measurement": "normalized growth", "setting": "S. cerevisiae deletion strains, locus YLR330W, strain CHS5, active compounds read low", "result": "0.821 (active)"}, {"measurement": "normalized growth", "setting": "S. cerevisiae deletion strains, locus YLR342W, strain FKS1 (second series), active compounds read low", "result": "0.745 (active)"}, {"measurement": "normalized growth", "setting": "S. cerevisiae deletion strains, locus YLR342W, strain FKS1, active compounds read low", "result": "0.779 (active)"}, {"measurement": "normalized growth", "setting": "S. cerevisiae deletion strains, locus YLR357W, strain rsc2, active compounds read low", "result": 0.944}, {"measurement": "normalized growth", "setting": "S. cerevisiae deletion strains, locus YLR370C, strain arc18, active compounds read low", "result": 0.955}, {"measurement": "normalized growth", "setting": "S. cerevisiae deletion strains, locus YLR371W, strain rom2, active compounds read low", "result": "0.783 (active)"}, {"measurement": "normalized growth", "setting": "S. cerevisiae deletion strains, locus YLR384C, strain iki3, active compounds read low", "result": 0.969}, {"measurement": "normalized growth", "setting": "S. cerevisiae deletion strains, locus YLR418C, strain cdc73, active compounds read low", "result": "0.672 (active)"}, {"measurement": "normalized growth", "setting": "S. cerevisiae deletion strains, locus YML016C, strain PPZ1, active compounds read low", "result": 0.982}, {"measurement": "normalized growth", "setting": "S. cerevisiae deletion strains, locus YML032C, strain rad52, active compounds read low", "result": "0.889 (active)"}, {"measurement": "normalized growth", "setting": "S. cerevisiae deletion strains, locus YML120C, strain ndi1, active compounds read low", "result": 0.952}, {"measurement": "normalized growth", "setting": "S. cerevisiae deletion strains, locus YML124C, strain tub3, active compounds read low", "result": 0.972}, {"measurement": "normalized growth", "setting": "S. cerevisiae deletion strains, locus YMR058W, strain fet3, active compounds read low", "result": 0.916}, {"measurement": "normalized growth", "setting": "S. cerevisiae deletion strains, locus YMR078C, strain ctf18, active compounds read low", "result": 0.978}, {"measurement": "normalized growth", "setting": "S. cerevisiae deletion strains, locus YMR125W, strain sto1, active compounds read low", "result": 0.913}, {"measurement": "normalized growth", "setting": "S. cerevisiae deletion strains, locus YMR129W, active compounds read low", "result": 0.942}, {"measurement": "normalized growth", "setting": "S. cerevisiae deletion strains, locus YMR205C, strain PFK2, active compounds read low", "result": "0.785 (active)"}, {"measurement": "normalized growth", "setting": "S. cerevisiae deletion strains, locus YMR223W, strain ubp8, active compounds read low", "result": "0.888 (active)"}, {"measurement": "normalized growth", "setting": "S. cerevisiae deletion strains, locus YMR231W, strain pep5, active compounds read low", "result": 0.957}, {"measurement": "normalized growth", "setting": "S. cerevisiae deletion strains, locus YMR263W, strain SAP30, active compounds read low", "result": 0.963}, {"measurement": "normalized growth", "setting": "S. cerevisiae deletion strains, locus YMR307W, strain GAS1, active compounds read low", "result": 0.917}, {"measurement": "normalized growth", "setting": "S. cerevisiae deletion strains, locus YNL067W, strain RPL9B, active compounds read low", "result": 0.985}, {"measurement": "normalized growth", "setting": "S. cerevisiae deletion strains, locus YNL071W, strain lat1, active compounds read low", "result": "0.719 (active)"}, {"measurement": "normalized growth", "setting": "S. cerevisiae deletion strains, locus YNL183C, strain NPR1, active compounds read low", "result": 0.89}, {"measurement": "normalized growth", "setting": "S. cerevisiae deletion strains, locus YNL233W, strain BNI4, active compounds read low", "result": "0.803 (active)"}, {"measurement": "normalized growth", "setting": "S. cerevisiae deletion strains, locus YNL248C, strain rpa49, active compounds read low", "result": "0.86 (active)"}, {"measurement": "normalized growth", "setting": "S. cerevisiae deletion strains, locus YNL250W, strain rad50, active compounds read low", "result": 1}, {"measurement": "normalized growth", "setting": "S. cerevisiae deletion strains, locus YNL271C, strain bni1, active compounds read low", "result": 0.963}, {"measurement": "normalized growth", "setting": "S. cerevisiae deletion strains, locus YNL298W, strain CLA4, active compounds read low", "result": 0.949}, {"measurement": "normalized growth", "setting": "S. cerevisiae deletion strains, locus YNL307C, strain MCK1, active compounds read low", "result": "0.679 (active)"}, {"measurement": "normalized growth", "setting": "S. cerevisiae deletion strains, locus YNL322C, strain KRE1 (second series), active compounds read low", "result": 0.952}, {"measurement": "normalized growth", "setting": "S. cerevisiae deletion strains, locus YNL322C, strain KRE1, active compounds read low", "result": 0.958}, {"measurement": "normalized growth", "setting": "S. cerevisiae deletion strains, locus YNR049C, strain mso1, active compounds read low", "result": 0.932}, {"measurement": "normalized growth", "setting": "S. cerevisiae deletion strains, locus YNR052C, strain pop2, active compounds read low", "result": 0.924}, {"measurement": "normalized growth", "setting": "S. cerevisiae deletion strains, locus YOL006C, strain TOP1, active compounds read low", "result": 0.74}, {"measurement": "normalized growth", "setting": "S. cerevisiae deletion strains, locus YOL012C, strain htz1", "result": 0.608}, {"measurement": "normalized growth", "setting": "S. cerevisiae deletion strains, locus YOL147C, strain pex11, active compounds read low", "result": 0.967}, {"measurement": "normalized growth", "setting": "S. cerevisiae deletion strains, locus YOR001W, strain rrp6, active compounds read low", "result": 0.971}, {"measurement": "normalized growth", "setting": "S. cerevisiae deletion strains, locus YOR061W, strain CKA2, active compounds read low", "result": 0.971}, {"measurement": "normalized growth", "setting": "S. cerevisiae deletion strains, locus YOR069W, strain VPS5, active compounds read low", "result": 0.976}, {"measurement": "normalized growth", "setting": "S. cerevisiae deletion strains, locus YOR070C, strain gyp1, active compounds read low", "result": 0.944}, {"measurement": "normalized growth", "setting": "S. cerevisiae deletion strains, locus YOR080W, strain dia2, active compounds read low", "result": 0.941}, {"measurement": "normalized growth", "setting": "S. cerevisiae deletion strains, locus YOR083W, strain WHI5, active compounds read low", "result": "0.796 (active)"}, {"measurement": "normalized growth", "setting": "S. cerevisiae deletion strains, locus YOR106W, strain vam3, active compounds read low", "result": "0.837 (active)"}, {"measurement": "normalized growth", "setting": "S. cerevisiae deletion strains, locus YOR136W, strain idh2, active compounds read low", "result": 0.965}, {"measurement": "normalized growth", "setting": "S. cerevisiae deletion strains, locus YOR144C, strain elg1, active compounds read low", "result": 0.968}, {"measurement": "normalized growth", "setting": "S. cerevisiae deletion strains, locus YOR184W, strain ser1, active compounds read low", "result": "0.523 (active)"}, {"measurement": "normalized growth", "setting": "S. cerevisiae deletion strains, locus YOR231W, strain MKK1, active compounds read low", "result": 0.988}, {"measurement": "normalized growth", "setting": "S. cerevisiae deletion strains, locus YOR265W, strain rbl2, active compounds read low", "result": 0.946}, {"measurement": "normalized growth", "setting": "S. cerevisiae deletion strains, locus YOR270C, strain vph1, active compounds read low", "result": "0.653 (active)"}, {"measurement": "normalized growth", "setting": "S. cerevisiae deletion strains, locus YOR290C, strain snf2, active compounds read low", "result": 0.892}, {"measurement": "normalized growth", "setting": "S. cerevisiae deletion strains, locus YOR316C, strain cot1, active compounds read low", "result": 0.987}, {"measurement": "normalized growth", "setting": "S. cerevisiae deletion strains, locus YPL051W, strain arl3, active compounds read low", "result": "0.89 (active)"}, {"measurement": "normalized growth", "setting": "S. cerevisiae deletion strains, locus YPL055C, strain LGE1, active compounds read low", "result": 0.794}, {"measurement": "normalized growth", "setting": "S. cerevisiae deletion strains, locus YPL078C, strain atp4, active compounds read low", "result": "0.869 (active)"}, {"measurement": "normalized growth", "setting": "S. cerevisiae deletion strains, locus YPL106C, strain sse1, active compounds read low", "result": 0.906}, {"measurement": "normalized growth", "setting": "S. cerevisiae deletion strains, locus YPL240C, strain hsp82, active compounds read low", "result": 0.978}, {"measurement": "normalized growth", "setting": "S. cerevisiae deletion strains, locus YPL256C, strain CLN2, active compounds read low", "result": 0.982}, {"measurement": "normalized growth", "setting": "S. cerevisiae deletion strains, locus YPR119W, strain clb2, active compounds read low", "result": 0.981}, {"measurement": "normalized growth", "setting": "S. cerevisiae deletion strains, locus YPR141C, strain kar3, active compounds read low", "result": 0.976}, {"measurement": "normalized growth", "setting": "S. cerevisiae deletion strains, locus YPR163C, strain tif3, active compounds read low", "result": 0.933}, {"measurement": "normalized growth", "setting": "S. cerevisiae deletion strains, locus YPR167C, strain met16, active compounds read low", "result": 0.971}, {"measurement": "normalized growth", "setting": "S. cerevisiae deletion strains, strain wtn01, active compounds read low", "result": 0.924}, {"measurement": "normalized growth", "setting": "S. cerevisiae strains, strain wild type, active compounds read low", "result": 0.944}]}]}
